Assay [1] is described as follows: EMT-state selective cytotoxicity in co-culture – imaging, PC-3E GFP, TEM4-18 mCherry, primary screen (AID 1345086).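 For all read-outs here: cells exposed to compound for 72 h before imaging.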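 For red/green cell ratio (normalised): normalised mesenchymal count divided by normalised epithelial count so high means epithelial killing.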 Particulars: PC-3E GFP / TEM4-18 mCherry co-culture, imaging cell counts, at 1 µM; for red/green cell ratio (normalised): actives lie on both sides, counts scaled to control wells, 1 = unselective.
Assay [2] in a line: viability loss in pontine glioma line – cell-based, SU-DIPG-XIII, MIPE4.0, CellTiter-Glo, qHTS, dose response (AID 1347061; cut-off not given, nearly all actives have AC50 up to about 37 µM;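 note: cells exposed to compound for 48 hours before readout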). The conditions noted are these: CellTiter-Glo ATP luminescence.
A short description of assay [3]: viability loss in pontine glioma line – cell-based, JHH-DIPG-1, MIPE4.0, CellTiter-Glo, qHTS, dose response (AID 1347062; cut-off not given, nearly all actives have AC50 up to about 27 µM;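 for AC50: cells exposed to compound for two days before readout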). The conditions noted are these: JHH-DIPG-1 viability, CellTiter-Glo ATP luminescence.
Assay [4] is described as follows: viability loss in pontine glioma line – cell-based, SU-DIPG-IV, MIPE4.0, CellTiter-Glo, qHTS, dose response (AID 1347063; cut-off not given, nearly all actives have AC50 up to about 30 µM;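 note: compound exposure lasted 48 hours before the viability readout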). The conditions noted are these: CellTiter-Glo ATP luminescence.
Assay [5] in a line: viability loss in pontine glioma line – cell-based, SU-DIPG-XIII, MIPE5.0, CellTiter-Glo, qHTS, dose response (AID 1347064; cut-off not given, nearly all actives have AC50 up to about 23 µM;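 for AC50: cells exposed to compound for 48 hours before the viability read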). The conditions noted are these: CellTiter-Glo ATP luminescence.
A short description of assay [6]: viability loss in pontine glioma line – cell-based, SU-DIPG-XVII, MIPE5.0, CellTiter-Glo, qHTS, dose response (AID 1347060; cut-off not given, nearly all actives have AC50 up to about 26 µM;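 for AC50: cells exposed to compound for 48 hours before viability readout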). The conditions noted are these: CellTiter-Glo ATP luminescence.
For assay [7], the system named is Aerobactin synthetase IucA (Klebsiella pneumoniae). Briefly: inhibition of K. pneumoniae IucA enzyme – biochemical, Tocris library, absorbance (AID 1345561; call rule not given here;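 note: 100% = enzyme without compound and 0% = no enzyme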). Particulars: purified IucA enzyme assay, absorbance (OD) read-out; stronger effect = lower value;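 tested at 8 µM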.
[8] abbreviates: measured here: epithelial PC-3E GFP cell survival.
The mark [9] stands for this setting: measured here: mesenchymal TEM4-18 mCherry cell survival.

The structures appear in SMILES notation. Several values for one entry are separate records, joined by “and”; a condition that tells them apart may be missing. Equal values may be shown once. Results filed as inconclusive are left out. Activity calls are given as the source filed them.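 Rule for the calls, unless noted: active = compounds killing one labelled cell type while sparing the other, by normalised counts and ratio limits, not self-fluorescent; inactive = the rest.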

Regarding `CCC1(C)CC(=O)NC1=O` (stereo not drawn), in assay [1], the red/green cell ratio (normalised) is 1.22 (inactive). In addition, the results for the normalised cell number in assay [1] (setting [8]) and in assay [1] (setting [9]) were 1.07 and 1.31, respectively. For the same compound, the compound was called inactive in assay [2], in assay [3], in assay [4] and in assay [5].
`CC/C(=C(/CC)c1ccc(O)cc1)c1ccc(O)cc1`: the red/green cell ratio (normalised) in assay [1] was 1.15 (inactive). Further, the normalised cell number in assay [1] (setting [8]) amounted to 1.1; in assay [1] (setting [9]), 1.27. For the same compound, the compound was classed as inactive in assay [6], in assay [3] and in assay [5].
For `Cc1ccccc1N1C(=O)c2cc(S(N)(=O)=O)c(Cl)cc2NC1C` (stereo not drawn), the red/green cell ratio (normalised) in assay [1] was 1.25 (inactive). Further, the figures for the normalised cell number in assay [1] (setting [8]) and in assay [1] (setting [9]) were 1.15 and 1.44, respectively. In addition, the outcome in assay [2], in assay [3] and in assay [4] was inactive.
In the case of `CCn1cc(C(=O)O)c(=O)c2cc(F)c(N3CCNCC3)nc21`, the red/green cell ratio (normalised) in assay [1] was 1.34 (inactive). In addition, the normalised cell number in assay [1] (setting [8]) came out at 0.89; in assay [1] (setting [9]), 1.2. Further, the call in assay [2], in assay [3] and in assay [4] was inactive.
With `OC[C@H]1O[C@@H](Oc2ccc(O)cc2)[C@H](O)[C@@H](O)[C@@H]1O`, in assay [1], the red/green cell ratio (normalised) was 1.05 (inactive). Further, the normalised cell number in assay [1] (setting [8]) amounted to 1.15; in assay [1] (setting [9]), 1.21. For the same compound, the outcome in assay [2], in assay [3] and in assay [4] was inactive.
For `O=C(NC(Cc1cc(=O)[nH]c2ccccc12)C(=O)O)c1ccc(Cl)cc1` (stereo not drawn), in assay [1], the red/green cell ratio (normalised) was 1.12 (inactive). In addition, the normalised cell number is 0.89 in assay [1] (setting [8]) and 0.99 in assay [1] (setting [9]). The compound was called inactive in assay [6], in assay [3], in assay [4] and in assay [5].
Regarding `C1CCC(C(CC2CCCCN2)C2CCCCC2)CC1` (stereo not drawn), the red/green cell ratio (normalised) in assay [1] is 0.98 (inactive). Also, the normalised cell number was 1.13 in assay [1] (setting [8]) and 1.11 in assay [1] (setting [9]). The AC50 in assay [6] was 7.42 µM (active); in assay [3], 9.35 µM (active); in assay [4], 20.9 µM (active); in assay [5] it was 11.8 µM (active).
`Nc1ccc(S(=O)(=O)Nc2ccnn2-c2ccccc2)cc1`: the red/green cell ratio (normalised) in assay [1] is 0.85 (inactive). Besides, the values for the normalised cell number in assay [1] (setting [8]) and in assay [1] (setting [9]) were 1.05 and 0.9, respectively. The outcome in assay [2], in assay [3] and in assay [4] was inactive.
With `O=C(O)c1cccnc1Nc1cccc(C(F)(F)F)c1`, the red/green cell ratio (normalised) in assay [1] is 0.93 (inactive). In addition, the normalised cell number came to 1.08 in assay [1] (setting [8]) and 1 in assay [1] (setting [9]). The call in assay [2], in assay [3] and in assay [4] was inactive.
`Cc1cn[nH]c1`: the red/green cell ratio (normalised) in assay [1] was 0.92 (inactive) and 0.9 (inactive). Moreover, the normalised cell number in assay [1] (setting [8]) was 0.94 and 1.1; in assay [1] (setting [9]) it was 0.86 and 0.99. In addition, the compound was called inactive in assay [6] and in assay [5]. Besides, the AC50 in assay [3] was 0.105 µM (active); in assay [4], 3.32 µM (active).
`CCCN(CCC)C(=O)C(CCC(=O)O)NC(=O)c1ccccc1` (stereo not drawn): in assay [1], the red/green cell ratio (normalised) is 1.08 (inactive). For the same compound, the normalised cell number in assay [1] (setting [8]) is 0.92; in assay [1] (setting [9]), 1. Also, the AC50 in assay [6] was 26.3 µM (active). Also, in assay [5], the compound was called inactive.
With `C[C@H]1c2cccc(O)c2C(O)=C2C(=O)[C@]3(O)C(O)=C(C(N)=O)C(=O)[C@@H](N(C)C)[C@@H]3[C@@H](O)[C@@H]21`, the red/green cell ratio (normalised) in assay [1] was 1.48 (inactive). In addition, the normalised cell number in assay [1] (setting [8]) was determined as 1.06; in assay [1] (setting [9]), 1.57. Also, the compound was classed as inactive in assay [2] and in assay [3].
Regarding `Clc1ccc(C(c2ccccc2Cl)C(Cl)Cl)cc1` (stereo not drawn), in assay [1], the red/green cell ratio (normalised) was 0.98 (inactive). Besides, the normalised cell number in assay [1] (setting [8]) is 1.11; in assay [1] (setting [9]), 1.08. The AC50 in assay [4] was 16.6 µM (active); in assay [5], 18.6 µM (active).
As to `Cc1onc(-c2ccccc2)c1C(=O)N[C@@H]1C(=O)N2[C@@H]1SC(C)(C)[C@@H]2C(=O)O`, the result in assay [2], in assay [3] and in assay [4] was inactive.
`CCN1CCN(C(=O)N[C@@H](C(=O)N[C@@H]2C(=O)N3C(C(=O)O)=C(CSc4nnnn4C)CS[C@H]23)c2ccc(O)cc2)C(=O)C1=O`: the AC50 in assay [6] is 26.3 µM (active). Moreover, in assay [5], the outcome was inactive.
For the compound `NC[C@H](O)c1ccc(O)c(O)c1`, the result in assay [6] and in assay [4] was inactive.
Turning to `C#C[C@]1(O)CC[C@H]2[C@@H]3CCc4cc(O)ccc4[C@H]3CC[C@@]21C`, the AC50 in assay [6] is 16.6 µM (active). Further, in assay [5], the outcome was inactive.
`C=C[C@@]1(C)CC(=O)[C@]2(O)[C@@]3(C)[C@@H](O)CCC(C)(C)[C@@H]3[C@H](O)[C@H](OC(C)=O)[C@@]2(C)O1`: the remaining activity in assay [7] is 113% (inactive).
As for `O=c1[nH]c(=O)n([C@H]2C[C@H](O)[C@@H](CO)O2)cc1F`, the AC50 in assay [2] was 13.2 µM (active); in assay [3], 1.48 µM (active).
Consider `COc1cc(/C=C/C(=O)CC(=O)/C=C/c2ccc(O)c(OC)c2)ccc1O`, for which the AC50 is 30.3 µM (active) in assay [4] and 16.6 µM (active) in assay [5].
With `Cc1cccc(N(C)C(=S)Oc2ccc3ccccc3c2)c1`, the red/green cell ratio (normalised) in assay [1] is 1.19 (inactive). The normalised cell number turned out to be 1.22 in assay [1] (setting [8]) and 1.46 in assay [1] (setting [9]). Besides, the outcome in assay [3] and in assay [5] was inactive.

The values above are taken from PubChem BioAssay.
